NPC1 promoter act – NPC1 promoter activation. Huh7 NPC1 promoter luciferase reporter, 24 h. hit rate 2.4% among 320,000. AID 485313. Potency, µM (doses to about 9.22 µM), without a hit: at the top dose activation, actives largely listed as activators; note: % of control where 0% means no effect; nearly all actives have a fitted effect of over 60% in size
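Stably transfected Huh7 (NPC1 promoter→luciferase), 1500 cells/well in Opti-MEM + 10% FBS, 2 h settle, then compound 24 h at 37 °C. Luminescence after 10 min with Amplite reagent.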
SMN2 splice enh – enhancers of SMN2 splice variant expression; hit rate 2.8% among 210,000; Potency, µM (doses to about 46.1 µM), inactives show at the top dose activity change, positive = activation, usual class: activators; HEK293 SMN2-luciferase splicing reporter, luminescence, 30-36 h; note: % of control where 0% means no effect; nearly all actives have a fitted effect of over 55% in size
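HEK293 cells carry an SMN2 […]–luciferase reporter in which exon 7 inclusion puts luciferase in frame. Cells were plated 10-12 h before compound addition, then incubated 30-36 h at 37C. ONE-Glo luminescence was read; sodium butyrate at 4.5 mM final served as control.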
Rab9 prom act – Rab9 promoter activation; Potency, µM (top dose mostly 9.22 µM), for inactives: at the highest dose activation, negative = inhibition, actives largely listed as activators; Huh7 Rab9 promoter-luciferase reporter, luminescence, 24 h; hit rate 2.8% among 320,000; note: % of control where 0% means no effect; nearly all actives have a fitted effect of over 60% in size
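Huh7 reporter line, Rab9 promoter upstream of luciferase. Compound exposure 24 h at 37 °C in reduced-serum medium with 10% FBS. Read-out: luminescence.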
ELG1 genotoxic – induces genotoxicity in HEK293T cells with luciferase-tagged ELG1. AID 504466. HEK293T ELG1-luciferase reporter, luminescence, 16 h. hit rate 1.3% among 330,000. Potency, µM (highest dose often 46 µM), inactives show at the highest dose activity change, positive = activation, hits mostly activators; note: % of control where 0% means no effect; nearly all actives have a fitted effect of over 60% in size
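Quantitative HTS format in 1536-well plates. HEK293T ELG1-luciferase reporter cells receive test compound and are incubated 16 hr at 37 °C, 5% CO2; ONE-Glo added, 30 min room temperature, then luminescence read.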
ELG1 repair inh – ELG1-dependent DNA repair inhibition | HEK293T ELG1-luciferase reporter, luminescence, 16 h; DNA damage induced by 5-fluorouridine | hit rate 2.3% among 330,000 | AID 504467 | Potency, µM (titrated, usually from 46.1 µM), inactives show at the top dose activity change, negative = inhibition, hits mostly inhibitors; note: % is set by controls: 0 for no effect and ±100 for the full control effect; nearly all actives have a fitted effect of over 55% in size
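Quantitative HTS, concentration-response format. 2,000 cells/well co-treated with 5-fluorouridine and compound, 16 hr in 5% CO2 at 37 °C; ONE-Glo luminescence read after 30 min.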
FLuc counter – inhibits or activates purified firefly luciferase, miR-21 counter-screen; P08659; purified FLuc, Km substrates, luminescence inhibition; Potency, µM (doses to about 57.5 µM), inactives show top-dose activity change, negative = inhibition, hits mostly inhibitors; hit rate 6.9% among 360,000;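 note: plate controls were vehicle for no effect and reference inhibitor for full effect; nearly all actives have a fitted effect of over 55% in size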
Target sequence (P08659 whole entry, looked up): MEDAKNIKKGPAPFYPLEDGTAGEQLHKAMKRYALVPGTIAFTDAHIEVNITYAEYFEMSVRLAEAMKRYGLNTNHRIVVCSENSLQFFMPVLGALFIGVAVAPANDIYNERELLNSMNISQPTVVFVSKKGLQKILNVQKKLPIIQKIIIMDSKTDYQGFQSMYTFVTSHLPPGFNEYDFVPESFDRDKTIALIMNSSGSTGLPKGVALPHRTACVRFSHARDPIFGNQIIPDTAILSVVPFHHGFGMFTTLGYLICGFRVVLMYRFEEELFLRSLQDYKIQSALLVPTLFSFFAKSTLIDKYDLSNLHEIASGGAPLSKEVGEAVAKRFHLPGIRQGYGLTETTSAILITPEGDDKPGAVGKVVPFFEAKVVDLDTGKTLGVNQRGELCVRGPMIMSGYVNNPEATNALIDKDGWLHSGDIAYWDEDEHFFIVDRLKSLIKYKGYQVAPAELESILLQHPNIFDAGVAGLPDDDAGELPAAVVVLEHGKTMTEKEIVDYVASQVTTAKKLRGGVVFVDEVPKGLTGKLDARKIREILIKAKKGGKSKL
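Purified P. pyralis luciferase, 10 nM final, with Km-level 10 uM D-luciferin and 10 uM ATP in 50 mM Tris acetate pH 7.5, 10 mM Mg acetate, 0.01% Tween-20, 0.05% BSA; 6-point qHTS titration about 60 µM downward; luminescence read.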
* = called active by the depositor; ? = inconclusive; . = no result shown; [ ] = another dose, or the depositor's remark. Sampled rows, rich in hits. Any-hit rate of the full collection: about 9.2%. Calls come from the whole dose curve; as a rule, active = well fitted curve in the direction sought with a large enough effect; inconclusive = small, poorly fitted or top-dose-only effect, or another doubt; inactive = no such curve, though single readings can be large; an effect the other way counts as inactive or inconclusive. Potency is the fitted concentration of half-maximal effect.

SMILES | NPC1 promoter act | SMN2 splice enh | Rab9 prom act | ELG1 genotoxic | ELG1 repair inh | FLuc counter
Cc1ccc(C=NNC(=O)c2cc(-c3cccnc3)nc3ccccc23)o1 | . | . | . | -1% | 3% | .
Cc1ccccc1OCCC(=O)NCCc1ccc(S(N)(=O)=O)cc1 | -1% | -9%[1.84 µM] | -2% | 0% | 10% | 2%
COc1cc(NC(=O)c2ccccn2)cc(OC)c1OC | 1% | -14% | -4% | 4% | ? | 4%
COc1ccc(OC)c(NC(=O)CSc2nnnn2-c2ccc3c(c2)OCO3)c1 | -5% | 35µM* | -5% | 11% | 14% | -2%
Cc1occc1-c1nnc(SCc2cc(=O)n3cc(Br)ccc3n2)n1C | -6% | -2% | -1% | -3% | -6% | 1%
CSc1cc(-c2ccc(Cl)cc2)c(C(=O)N2CCCC2)s1 | -2% | -10% | -3% | 11% | -1% | 1%
CC1CCCC(C)N1C(=O)c1ccc(S(=O)(=O)NCc2ccco2)cc1 (configuration not stated) | -6% | . | -3% | -14% | 12µM* | 1%
CCCCn1c(SCC(=O)c2ccc3c(c2)NC(=O)CO3)nc2cc(S(N)(=O)=O)ccc21 | 1% | 9% | 10% | 0% | 16µM* | 1%
Cc1ccc(-c2cc(=O)c3cc(F)ccc3[nH]2)cc1 | 1% | ? | 16% | 12% | 25% | 27µM*
Oc1cccc(Nc2nc(O)c(/C=C3\C=Nc4ccccc43)s2)c1 | 3% | . | 7% | ? | ? | 21µM*
COc1ccc(Nc2nc(-c3ccccc3)c3ccccc3n2)cc1 | -1% | -23% | -1% | -8% | ? | -18%
Cc1cc(C)n(CCc2nc(-c3cc4ccccc4o3)cs2)n1 | 20% | -36% | 21% | 10% | ? | 17µM*
CC(C)(C)NC(=O)NC(=O)COc1ccccc1C#N | 4µM* | ? | 1.6µM* | 1.3µM* | ? | 8.5µM*
Cc1onc(-c2ccccc2)c1C(=O)NC(=S)NNC(=O)c1cc(-c2ccc(F)cc2)n[nH]1 | 1% | . | -2% | -9% | ? | 15µM*
CN(C)C(=S)SCC(=O)Nc1ccc(Cl)cc1Cl | 2% | -6% | 17% | 13% | ? | ?
CCOC(=O)c1sc(NC(=O)c2cccs2)nc1C | ? | ? | ? | ? | ? | 2.4µM*
N/C(=N\OC(=O)N1CCOCC1)c1ccccc1 | 24% | -75% | 27% | 6% | 19% | 17µM*
COc1ccccc1N1CCN(C(=O)c2cnc(N3CCOCC3)c3ccccc23)CC1 | . | . | . | . | . | -6%
Cc1csc(NC(=O)c2ccc(Cl)cc2[N+](=O)[O-])n1 | ? | 11µM* | 4.5µM* | ? | ? | 27µM*
O=C(N/N=C/c1ccc(OC(=O)c2ccccc2Cl)cc1)c1cc(O)cc(O)c1 | -4% | . | 4% | 1% | -4% | ?
O=C(CNC(=O)c1cccc(Br)c1)NCCc1nc2ccccc2[nH]1 | -3% | -16% | 0% | -2% | 11% | 2%
CCOc1ccc2nc(NC(=O)CN3C(=O)NC4(CCCC4)C3=O)sc2c1 | 11% | . | 25% | ? | ? | 6.7µM*
Cc1ccc2nc(NC(=O)CN3C(=O)NC4(CCCC4)C3=O)sc2c1 | -6% | . | -3% | 0% | ? | 9.5µM*
Cc1nc2ccc(NC(=O)c3sccc3C)cc2s1 | 1.8µM* | 11µM* | 2.2µM* | ? | ? | 7.6µM*

High-throughput results (PubChem)
